# Assay results taken from PubChem BioAssay AID1794808 (University of Kansas High Throughput Screening Laboratory, 2022).
# In all, about 210,000 compounds went through this assay and about 520 (0.25%) were called active. The entries come from a sample that favours actives as a whole. Values without a mark were called inactive. Rule as the data show it: active = inhibition above about 50%; inactive = the rest.
# Tested on: Plasmodium falciparum apicoplast DNA polymerase (apPOL)
# Assay: Pf-apPOL inhibitors, biochemical, fluorescence (AID 1794808)
# Details: Recombinant Pf-apPOL, molecular beacon fluorescence, 1.5 h; at 10 µM; hits give high values
row,SMILES,inhibition
1,O=C(CCc1ccccc1)NCC1COC2(CCCCC2)O1 (stereo unspecified),90.3% (active)
2,CCN1C2=C(C(=O)CC(C)(C)C2)C(c2cc(Cl)c(O)c(OC)c2)C2=C1CC(C)(C)CC2=O,6.7%
3,CCOc1cc(C2C3=C(CCCC3=O)N(CC)C3=C2C(=O)CCC3)cc(Cl)c1O,65.7% (active)
4,O=C1CN(C(=O)c2c(F)cccc2F)C(c2ccccc2)c2cc(F)ccc2N1 (stereo unspecified),-3.5%
5,COc1ccc2nc(SC)[nH]c2c1,-6.5%
6,O=C(C1CC1)N1CCC(COCc2ccccc2)CC1,-12.6%
7,O=C(Nc1ccc(-c2nc3ccccc3[nH]2)cc1)c1cccc(F)c1,-15.5%
8,Cc1cccc(S(=O)(=O)N2CCSC2c2ccccc2)c1 (stereo unspecified),95.2% (active)
9,Cc1ccc2c(c1)C(=O)CC(c1cc(Br)cc3c1OCOC3)O2 (stereo unspecified),-13.6%
10,Cc1ccsc1/C=C(\C(=O)NCc1cccnc1)S(=O)(=O)c1ccccc1,2.5%
11,COc1ccc2nc(SCC(=O)NCc3cccs3)[nH]c2c1,-5.8%
12,NC(COc1ccc(Cl)cc1)=NOC(=O)c1ccsc1,-6.2%
13,COc1ccc(-c2cn3c4c(=O)n(C)c(=O)n(C)c4nc3n2CCO)cc1,-0.7%
14,O=C(CCCc1ccccc1)Nc1cccc(Cl)c1,-10.9%
15,COc1ccc(C2=NOC(C(=O)NCCc3ccccc3)C2)cc1OC (stereo unspecified),-10.3%
16,CCN(CC)CCNC(=O)C(=O)NCC1OCCN1S(=O)(=O)c1ccc(F)cc1 (stereo unspecified),-1.4%
17,O=C(COc1ccc(Cl)cc1)N1CCC(N2CCCCCC2)CC1,-3.8%
18,COc1ccc(CCNC(=O)C2CC(=O)N(c3ccc(F)c(Cl)c3)C2)cc1OC (stereo unspecified),4.9%
19,O=C(Nc1ccccc1[N+](=O)[O-])c1[nH]ncc1[N+](=O)[O-],-24.6%
20,COc1ccc(C(=O)N2CCN(c3nc(C(C)C)c4c(c3C#N)CC(C)(C)OC4)CC2)cc1,-3.4%
21,O=C(Nc1cccs1)N1CCN(c2ccc(-c3ccco3)nn2)CC1,64.3% (active)

row,SMILES,inhibition
1,O=C(C=Cc1ccco1)NCC1COC2(CCCCC2)O1 (stereo unspecified),-8.3%
2,CCc1ccc(NC(=O)CCS(=O)(=O)c2ccc(Br)s2)cc1,-6.3%
3,O=C(Nc1ncc(Cc2cccc(C(F)(F)F)c2)s1)c1ccc(-n2cnnn2)cc1,-2.3%
4,CCNC(=O)c1nsc2ccc(C)cc12,-1.8%
5,CCN1C2=C(C(=O)CCC2)C(c2cc(Br)c(O)c(OC)c2)C2=C1CCCC2=O,1.1%
6,c1ccc(-c2nnc(SCc3nc4ccccc4[nH]3)o2)cc1,-3%
7,CCC1CCCCN1C(=O)CSc1nc2c(c(=O)n1C)SC(C)C2 (stereo unspecified),-6.3%
8,COc1cccc2sc(=NC(=O)c3cccc(F)c3)n(C)c12,2.7%
9,O=C(NCCc1ccccc1)C1CCN(CC2CCCCC2)CC1,12.9%
10,Nc1cc2c(cc1[N+](=O)[O-])OCCOCCOc1ccc([N+](=O)[O-])cc1OCCOCCO2,-0.2%
11,CN1CCN(C(=O)C2CCC(=O)N2Cc2ccccc2Cl)CC1 (stereo unspecified),-11.4%
12,Cn1c(=O)c2c(-c3ccccc3)n(-c3cccc([N+](=O)[O-])c3)cc2n(C)c1=O,0.3%
13,CCOC(=O)N1CCc2nn(CC(=O)NC(C)CCc3ccccc3)c(=O)cc2C1 (stereo unspecified),-4.2%
14,O=C(CSc1nnc(NC(=O)c2ccc(Cl)c(Cl)c2)s1)NCc1ccco1,0.7%
15,O=Cc1ccc(OCc2ccc(I)cc2)cc1,-6.6%
16,Cc1nccn1Cc1nc(-c2ccc(F)c(Br)c2)no1,-2.5%
17,COc1ccc(-c2cc(=O)n(CCNC(=O)Cn3cnc4ccccc4c3=O)cn2)cc1,-6.7%
18,CC(C)CNS(=O)(=O)c1ccc2nc(NC(=O)c3ccco3)sc2c1,45.1%
19,Cc1cccc(NC(=O)N2CC(c3nc(C)no3)C3(CCOCC3)C2)c1 (stereo unspecified),-0.4%
20,CC(C)c1cccc(N2C=C(C#N)S(=O)(=O)c3c(F)cccc32)c1,-0.6%
21,COc1cccc(NC(=O)c2cncc(-c3ccc(F)cc3)c2)c1,1.8%

row,SMILES,inhibition
1,Cc1nc(C(=O)NCc2ccc(C(F)(F)F)cc2)c(C)o1,-4.9%
2,CC(C=CC=C(C)C(=O)OC1OC(COC2OC(CO)C(O)C(O)C2O)C(O)C(O)C1O)=CC=CC=C(C)C=CC=C(C)C(=O)OC1OC(COC2OC(CO)C(O)C(O)C2O)C(O)C(O)C1O (stereo unspecified),-1.1%
3,CCS(=O)(=O)Oc1ccccc1-c1nc2cc(Cl)ccc2o1,-3.6%
4,COc1cc(/C=c2\sc3nc(-c4ccc(Cl)cc4)nn3c2=O)cc(OC)c1OC,3.7%
5,CC(C)c1nnc(NC(=O)CCCOc2ccc(Cl)cc2)s1,4.4%
6,N/C(=N\OC(=O)CCCc1ccccc1)c1ccc(Cl)cc1,5.3%
7,CC12CC3(C)CC(C)(C1)CC(C(=O)Nc1ccc(F)c(Cl)c1)(C2)C3,-2.2%
8,O=C(NCC1CN(c2ccc3c(c2)OCO3)C(=O)O1)c1ccco1 (stereo unspecified),-9.6%
9,O=C(Nc1ccc(Br)cn1)c1ccc([N+](=O)[O-])cc1Cl,81.8% (active)
10,O=C(NC1CC1)c1cccc(OCC2CCCN(C(=O)C3CCCCC3)C2)c1 (stereo unspecified),-3.3%
11,O=C1CCCC2=C1C(c1ccccn1)C1=C(CCCC1=O)O2,-0.8%
12,O=C(NCCc1ccccc1)C1CCN(S(=O)(=O)c2ccc(Br)s2)CC1,-9%
13,Cc1c(Cl)ccc(NC(=O)C2CCCN2S(=O)(=O)c2ccccc2)c1Cl (stereo unspecified),-7.1%
14,Cc1nc(-c2ccccc2F)sc1C(=O)N1CCCC1,-7.4%
15,Cc1ccc(-n2cc(C(=O)N3CCCCC3)nn2)cc1C,-2.2%
16,O=C(NCC(O)c1ccsc1)c1cccc2ccccc12 (stereo unspecified),-3.1%
17,O=C1CC(NCc2ccc3c(c2)OCO3)C(=O)N1c1ccc(OC(F)(F)F)cc1 (stereo unspecified),0.2%
18,CN1CCC(N2CCN(C(=O)C3CCc4sc(C(=O)N5CCCC5)cc4C3)CC2)CC1 (stereo unspecified),-2.3%
19,Cc1ccc(-c2ccc(C)cc2N)c(N)c1,5.9%
